Compound activity: PubChem BioAssay, several laboratories
Compounds with a hit are over-represented: about 0.5% of the library has one in this group of screens.
E coli growth-1: inhibitors of Escherichia coli growth | OD600, 23 h; active compounds read low | OD600 absorbance (test concentration not listed) | 330,000 tested, 0.21% active;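 active means OD600 absorbance below the run mean of sample wells minus 3.6 SD, in any replicate, cut at about 0.56 in these data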
Tat export inh: blocks Tat-dependent protein export in E. coli; 340,000 tested, 0.036% active; inhibition, % at 10 µM; E. coli MC4100 TorA-mCherry Tat export, fluorescence;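 active means mean replicate inhibition at least 50% and at least half of replicates individually reaching 50%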;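 further: exported cargo escapes ClpAP degradation while cytoplasmic cargo is degraded and loses fluorescence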
E coli growth-2: bacterial growth inhibition, counter-screen for AddAB inhibitors; E. coli V3065 growth, OD600 absorbance, 18 h; 330,000 tested, 0.27% active; inhibition, % at 11.9 µM;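 active means inhibition above the campaign's mean inhibition across all tested compounds plus 3 SD, cut at about 9.9% in these data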;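 further: uninfected addAB+ strain grown without phage in ampicillin broth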
phage Ecoli inh: E. coli growth loss with phage present; growth absorbance; inhibition, % at 11.9 µM; 360,000 tested, 0.26% active; AID 651602; in the data active means inhibition above about 11%
AddAB inh: less growth of phage-infected E. coli with AddAB. E. coli expressing H. pylori AddAB, absorbance growth. inhibition, % at 11.9 µM. AID 435030. 330,000 tested, 0.29% active; in the data active means inhibition above about 12%
RecBCD conf: growth loss of phage-infected V66 E. coli, RecBCD confirmation screen; E. coli V66 + T4 2- phage, growth OD; shares compounds with phage Ecoli inh; inhibition, % at 11.9 µM; 890 tested, 45% active;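 active means mean inhibition over triplicates exceeding the hit threshold derived in the original primary screen, cut at about 11% in these data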
Ecoli viability: counter-screen for RecBCD inhibitors: inhibitors of bacterial viability; 890 tested, 29% active; shares compounds with phage Ecoli inh; inhibition, % at 11.9 µM; E. coli viability, absorbance (OD) growth; AID 651983; in the data active means inhibition above about 20%;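 further: E. coli strain V66 grown with compound alone and no phage infection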
AddAB counter: growth loss of phage-infected AddAB E. coli, RecBCD counter-screen; shares compounds with phage Ecoli inh; E. coli expressing H. pylori AddAB + T4 phage, OD growth; gene 2 mutant T4, recBCD-deleted host; inhibition, % at 11.9 µM; 890 tested, 45% active; AID 651984;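 active means mean inhibition above the solvent-only control wells' mean plus 3 SD, cut at about 22% in these data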;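 further: higher means less bacterial growth from phage killing when AddAB is blocked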
Large screens that a line does not name were inactive (follow-up assays come after a bar, where shown).

O=C(NCCc1cn2ccccc2n1)c1cc(COc2c(F)cccc2F)on1	phage Ecoli inh 12 | RecBCD conf inactive | Ecoli viability inactive | AddAB counter inactive
Cn1nc(-c2ccccn2)nc2c(=O)n(C)c(=O)nc1-2	none
Cc1ccc(NC(=O)CCCSc2nc3ccccc3[nH]2)cc1	E coli growth-2 14, phage Ecoli inh 12 | RecBCD conf inactive | Ecoli viability inactive | AddAB counter inactive
CC(=O)c1cccc(NC(=O)CSc2ccc(-c3ccccn3)nn2)c1	phage Ecoli inh 11 | RecBCD conf inactive | Ecoli viability inactive | AddAB counter inactive
CC(=NNC(=O)CSCc1ccc([N+](=O)[O-])cc1)c1ccccc1	none (no result: Tat export inh, E coli growth-2, phage Ecoli inh, AddAB inh)
CN(C)CCCNC(=S)N=c1sccn1Cc1ccccc1Cl	none (no result: Tat export inh, E coli growth-2, phage Ecoli inh, AddAB inh)
Cc1ccc(S(=O)(=O)N(C)Cc2ccc(C(=O)NN=C3CCCC(=O)C3)cc2)cc1	none (no result: Tat export inh, E coli growth-2, phage Ecoli inh, AddAB inh)
COc1cccc(OCC(=O)NNC(=O)c2ccc3ccccc3c2O)c1	phage Ecoli inh 15 (no result: E coli growth-2, AddAB inh) | RecBCD conf inactive | Ecoli viability inactive | AddAB counter inactive
COC(=O)/C=C1\S/C(=N/N=Cc2ccc(Cl)cc2)NC1=O	none (no result: Tat export inh, E coli growth-2, phage Ecoli inh, AddAB inh)
Cn1ccc(=O)c2cc([N+](=O)[O-])ccc21	phage Ecoli inh 15 (no result: E coli growth-1, Tat export inh, E coli growth-2, AddAB inh) | RecBCD conf inactive | Ecoli viability inactive | AddAB counter 99
Cc1cc(N2CCOCC2)ccc1C=C1NC(=O)N(CC(=O)Nc2ccc(F)cc2)C1=O	none (no result: Tat export inh, E coli growth-2, phage Ecoli inh, AddAB inh)
Cc1cc(NC(=O)CON=Cc2ccc3c(c2)OCO3)ccc1Br	none (no result: Tat export inh, E coli growth-2, phage Ecoli inh, AddAB inh)
COc1ccc(-c2nn(CCC(=O)O)cc2/C=N/NC(N)=S)cc1	phage Ecoli inh 73 (no result: E coli growth-1) | RecBCD conf inactive | Ecoli viability inactive | AddAB counter inactive
Oc1ccc(C=NNc2ncc(Cl)cc2Cl)cc1	none (no result: Tat export inh, E coli growth-2, phage Ecoli inh, AddAB inh)
CC=CC1=CC(=O)CC(c2ccc3c(c2)OCO3)C1 (stereo not drawn)	none (no result: Tat export inh, E coli growth-2, phage Ecoli inh, AddAB inh)
COC(=O)Cn1ccnc1[N+](=O)[O-]	phage Ecoli inh 16 (no result: E coli growth-1, Tat export inh, E coli growth-2, AddAB inh) | RecBCD conf inactive | Ecoli viability inactive | AddAB counter 90
O=C(CSc1ccc(-c2ccccn2)nn1)c1ccc([N+](=O)[O-])cc1	phage Ecoli inh 12 | RecBCD conf inactive | Ecoli viability inactive | AddAB counter inactive
CCCc1nc2c(=O)n(C)c(=O)nc-2n(C)n1	E coli growth-1 0.44, phage Ecoli inh 18 (no result: E coli growth-2, AddAB inh) | RecBCD conf 16 | Ecoli viability inactive | AddAB counter 36
CCN(CC)S(=O)(=O)c1cc(OC)ccc1N=Nc1ccc(O)c2ncccc12	phage Ecoli inh 12 (no result: E coli growth-1, E coli growth-2, AddAB inh) | RecBCD conf inactive | Ecoli viability inactive | AddAB counter inactive
CC(=O)c1cn(CC(=O)Nc2ccccc2)c2ccccc12	E coli growth-2 11, phage Ecoli inh 12, AddAB inh 14 | RecBCD conf inactive | Ecoli viability inactive | AddAB counter inactive
COc1ccc(C)c2sc(=NC(=O)c3ccccc3)n(C)c12	phage Ecoli inh 100 | RecBCD conf inactive | Ecoli viability inactive | AddAB counter inactive
C#CCOCCOCCOCCNc1nc(N2CCN(C(=O)C(CCCCN)n3cc(CC(C)O)nn3)CC2)nc(N2CCN(C(=O)C(C(C)CC)n3cc(CCCN=C(N)N)nn3)CC2)n1 (stereo not drawn)	none (no result: Tat export inh, E coli growth-2, phage Ecoli inh, AddAB inh)
N#Cc1ccc(-c2nc3ccc(Br)cc3c(=O)n2O)cc1	none
CCC(C)C1CN(C(C)CN2CCCC2CN2C(N)=NCC2Cc2ccccc2)C(=N)N1CCc1ccc(Cl)c(Cl)c1 (stereo not drawn)	none (no result: Tat export inh, E coli growth-2, phage Ecoli inh, AddAB inh)
O=C(C1=CC(c2ccc(Br)cc2)CC(OCCCCO)O1)N1CCOCC1 (stereo not drawn)	none (no result: Tat export inh, E coli growth-2, phage Ecoli inh, AddAB inh)
Cc1ccc(/C=C2/Sc3ccccc3N(CC(=O)NCC3CCCO3)C2=O)cc1 (stereo not drawn)	none (no result: phage Ecoli inh)
O=C(c1ccc(NC2=NC3CS(=O)(=O)CC3S2)cc1)N1CCN(Cc2ccccc2)CC1 (stereo not drawn)	phage Ecoli inh 13 | RecBCD conf inactive | Ecoli viability inactive | AddAB counter inactive
Cc1cccc(N=Nc2ccc(O)c3ncccc23)c1	phage Ecoli inh 16 | RecBCD conf inactive | Ecoli viability inactive | AddAB counter inactive
O=C(COc1ccccc1Cl)Nc1nnc(S(=O)(=O)N2CCCC2)s1	phage Ecoli inh 36 | RecBCD conf inactive | Ecoli viability inactive | AddAB counter inactive
Cc1onc(-c2ccccc2Cl)c1C(=O)NN=C(N)COc1ccc(Cl)cc1	none (no result: Tat export inh, E coli growth-2, phage Ecoli inh, AddAB inh)
CCOc1ccc(N(CC(=O)NN=C(C)c2cccc(NC(C)=O)c2)S(=O)(=O)c2ccccc2)cc1	none (no result: Tat export inh, E coli growth-2, phage Ecoli inh, AddAB inh)
COc1ccc(C=NNC(=O)c2cccc(O)c2)cc1Cn1nc(C)c([N+](=O)[O-])c1C	none (no result: Tat export inh, E coli growth-2, phage Ecoli inh, AddAB inh)
